Laboratory results from PubChem BioAssay (NCI).
Several values for one entry are separate records, joined by “and”; a condition that tells them apart may be missing. Equal entries are not always repeated. About 83,000 compounds went through this panel and 20% of them were active in at least one assay; those are over-represented in the sample as a whole.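 Cells were grown in 96-well plates and exposed to the test compound at a single concentration for 48 hours; results are reported as percent growth, with values below 10 considered active.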 Activity calls are given as the source filed them.

Legend:
Experiment in all cases: NCI-60 one-dose screen, 48 h (100 = growth as untreated, 0 = no growth, -100 = all killed)
Conditions in all cases: 10 µM unless noted
SK-MEL-2 melanoma = tested on: SK-MEL-2 melanoma
EKVX NSCLC = tested on: EKVX NSCLC
SN12C renal = tested on: SN12C renal
UO-31 renal = tested on: UO-31 renal
TK-10 renal = tested on: TK-10 renal
ACHN renal = tested on: ACHN renal
CAKI-1 renal = tested on: CAKI-1 renal
A498 renal = tested on: A498 renal
CCRF-CEM leukemia = tested on: CCRF-CEM leukemia
MOLT-4 leukemia = tested on: MOLT-4 leukemia

Measured: growth

C/C=C(\C)C(=O)N[C@H]1CC[C@]2(C)C3CC[C@@]4(C)C(CC[C@@H]4C(C)N(C)C)C3CCC2[C@H]1OC(C)=O (stereo not given in full)
active: SK-MEL-2 melanoma -32.7% | EKVX NSCLC -11.3% | SN12C renal -3.57% | UO-31 renal -4.52% | TK-10 renal -48.3% | ACHN renal -65.1% | CAKI-1 renal -43.3% | A498 renal -32.9% | CCRF-CEM leukemia 1.62%
inactive: MOLT-4 leukemia 11.2%

NC(=O)c1c(NC(=O)/C=C/c2cccs2)sc2c1CCC(=O)C2
active: UO-31 renal 5.7% | ACHN renal 5.27%
inactive: SK-MEL-2 melanoma 49.7% | EKVX NSCLC 40.4% | SN12C renal 23.1% | TK-10 renal 43.9% | CAKI-1 renal 14.2% | A498 renal 115% | CCRF-CEM leukemia 10.5% | MOLT-4 leukemia 21.8%

COc1ccc(C(=O)N/N=C/c2ccc(O)cc2O)cc1Nc1ccnc(C(F)(F)F)c1
inactive: SK-MEL-2 melanoma 61.5% | EKVX NSCLC 26.9% | SN12C renal 33.1% | UO-31 renal 30.4% | TK-10 renal 53.4% | ACHN renal 35.8% | CAKI-1 renal 39.3% | A498 renal 55.2% | MOLT-4 leukemia 23.4%
active: CCRF-CEM leukemia 5.69%

O=C(O)c1ccccc1Cc1ccc(F)c2ccccc12
inactive: SK-MEL-2 melanoma 101% and 119% | EKVX NSCLC 107% | SN12C renal 107% and 97.9% | UO-31 renal 77.7% and 89.1% | TK-10 renal 107% and 109% | ACHN renal 99.3% and 102% | CAKI-1 renal 94.9% and 100% | A498 renal 99.3% and 97.4% | CCRF-CEM leukemia 98.8% and 96.3% | MOLT-4 leukemia 93.7% and 107%

Cc1ccc(Cl)cc1N1CCN(C(=O)[C@@H]2C[C@@H]2c2ccc(F)cc2)CC1
inactive: SK-MEL-2 melanoma 91.7% | EKVX NSCLC 88.3% | SN12C renal 98.9% | UO-31 renal 70.9% | TK-10 renal 100% | ACHN renal 93% | CAKI-1 renal 69.1% | A498 renal 87.2% | CCRF-CEM leukemia 91.5% | MOLT-4 leukemia 78.5%

N#C/C(=C\c1ccc(Br)cc1)n1nnc2c(F)cccc21
inactive: SK-MEL-2 melanoma 28.4% | EKVX NSCLC 30.6%
active: SN12C renal -1.81% | UO-31 renal -65.9% | TK-10 renal 2.41% | ACHN renal -50.8% | CAKI-1 renal -4.93% | A498 renal -21.9% | CCRF-CEM leukemia 2.97% | MOLT-4 leukemia 9.87%

CCOC(=O)c1cnn(CC(O)CC)c1NC(=O)NCc1ccccc1C(F)(F)F (stereo not given)
inactive: SK-MEL-2 melanoma 87.3% | EKVX NSCLC 91.8% | SN12C renal 101% | UO-31 renal 77.6% | TK-10 renal 101% | ACHN renal 102% | CAKI-1 renal 77.6% | A498 renal 105% | CCRF-CEM leukemia 84.9% | MOLT-4 leukemia 87.2%

Nc1nc2c(s1)CCc1cn(S(=O)(=O)c3ccccc3)cc1-2
inactive: SK-MEL-2 melanoma 106% and 99.1% | EKVX NSCLC 95.8% | SN12C renal 86.6% and 93.5% | UO-31 renal 54.5% and 84.5% | TK-10 renal 108% and 115% | ACHN renal 95.9% and 101% | CAKI-1 renal 85.8% and 101% | A498 renal 80% and 73.5% | CCRF-CEM leukemia 79.9% and 79.3% | MOLT-4 leukemia 84.3% and 91.6%

COc1ccc(C/C(C)=C(/c2ccc(OCCN3CCCC3)cc2)c2ccc(OC(=O)NCc3ccccc3)cc2)cc1
inactive: SK-MEL-2 melanoma 104% | EKVX NSCLC 87.5% | SN12C renal 91.9% | UO-31 renal 59.9% | TK-10 renal 92.8% | ACHN renal 89.7% | CAKI-1 renal 97.7% | A498 renal 107% | CCRF-CEM leukemia 47.3% | MOLT-4 leukemia 40%

O=[N+]([O-])c1ccc(S(=O)Cc2ccccc2)c([N+](=O)[O-])c1 (stereo not given)
active: UO-31 renal -24.9% and -40.3% | ACHN renal -58.6% and -91.6% | CCRF-CEM leukemia -15% and 0.711%
35.8% (inactive) and -14.6% (active): CAKI-1 renal
81.6% (inactive) and 1.31% (active): MOLT-4 leukemia
32.5% (inactive) and -27.2% (active): TK-10 renal
inactive: SK-MEL-2 melanoma 82.9% and 87.7% | EKVX NSCLC 90.4% | SN12C renal 62.5% and 87.4% | A498 renal 98% and 85.1%

Cn1cc(-c2nc3c(F)cc4[nH]ncc4c3c3c2CCCC3)c(C(F)F)n1
inactive: SK-MEL-2 melanoma 76.7% | EKVX NSCLC 54.5% | SN12C renal 66.7% | UO-31 renal 35.8% | TK-10 renal 52.3% | ACHN renal 44.3% | CAKI-1 renal 37% | A498 renal 33.1%
active: CCRF-CEM leukemia 4.61% | MOLT-4 leukemia 7.32%

CC1(C)C(N)=Nc2cc(OCCCCN3Cc4ccccc4C3)c(OCC3CC3)cc21
inactive: SK-MEL-2 melanoma 110% | EKVX NSCLC 78.6% | SN12C renal 81.9% | UO-31 renal 60.5% | TK-10 renal 86.9% | ACHN renal 87.8% | CAKI-1 renal 56.3% | A498 renal 109% | CCRF-CEM leukemia 99.4% | MOLT-4 leukemia 101%

CCOC(=O)CCCn1c(-c2ccccc2)cc(-c2ccccc2)c(C#N)c1=O
inactive: SK-MEL-2 melanoma 94.8% | EKVX NSCLC 93.4% | SN12C renal 84.6% | UO-31 renal 71.5% | TK-10 renal 113% | ACHN renal 94.7% | CAKI-1 renal 57.3% | A498 renal 25.7% | CCRF-CEM leukemia 88.4% | MOLT-4 leukemia 82.1%

Cc1ccc2nc3ccccc3c(NCc3ccc(Cl)cc3)c2c1
inactive: SK-MEL-2 melanoma 102% | EKVX NSCLC 55.4% | SN12C renal 39.6% | UO-31 renal 24.5% | TK-10 renal 82.4% | ACHN renal 33.3% | CAKI-1 renal 45.7% | A498 renal 13% | CCRF-CEM leukemia 18.2%
active: MOLT-4 leukemia 0.0972%

N#CC(Cc1cccc2ccccc12)c1cc2ccccc2[nH]1 (stereo not given)
inactive: SK-MEL-2 melanoma 113% | EKVX NSCLC 94.1% | SN12C renal 90.2% | UO-31 renal 51.9% | TK-10 renal 108% | ACHN renal 95.2% | CAKI-1 renal 73.7% | A498 renal 112% | MOLT-4 leukemia 78.2%
active: CCRF-CEM leukemia -47%

COc1cc(OC)cc(-c2ccc(-c3ccc(C(=N)N)cn3)s2)c1
inactive: SK-MEL-2 melanoma 104% | EKVX NSCLC 95.6% | SN12C renal 79.2% | UO-31 renal 94.2% | TK-10 renal 113% | ACHN renal 75% | CAKI-1 renal 69.8% | A498 renal 102% | MOLT-4 leukemia 49.3%
active: CCRF-CEM leukemia 8.54%

O=C(c1cccc(Br)c1)N1CCN(c2ccnc3cc(Cl)ccc23)CC1
inactive: SK-MEL-2 melanoma 85.7% | EKVX NSCLC 87.5% | SN12C renal 94% | UO-31 renal 63.6% | TK-10 renal 75.8% | ACHN renal 90.6% | CAKI-1 renal 79% | A498 renal 34.1% | CCRF-CEM leukemia 87.3% | MOLT-4 leukemia 87.8%

O=C(Nc1ccc(Cl)c(Cl)c1)Nc1ccc(Cl)c(Cl)c1
-28.5% (active) and 20.8% (inactive): MOLT-4 leukemia
-96.9% (active) and 35.3% (inactive): TK-10 renal
inactive: EKVX NSCLC 23.1%
-14% (active) and 21.4% (inactive): CCRF-CEM leukemia
active: UO-31 renal -88.8% and -9.62% | ACHN renal -85.8% and 7.07% | CAKI-1 renal -90.8% and -2.12% | A498 renal -90.1% and -0.946%
-83.4% (active) and 14.8% (inactive): SN12C renal
-78.9% (active) and 45.5% (inactive): SK-MEL-2 melanoma

CC1=CC=C(NC(=O)/C=C/c2ccccc2)CC1Nc1nccc(-c2cccnc2)n1 (stereo not given)
inactive: SK-MEL-2 melanoma 28.2% | EKVX NSCLC 67.4% | SN12C renal 50.3% | UO-31 renal 65.2% | TK-10 renal 107% | ACHN renal 50.3% | CAKI-1 renal 32.5% | A498 renal 24.7% | CCRF-CEM leukemia 19.4% | MOLT-4 leukemia 26%

CN(C)C(=O)c1cc2cnc(Nc3ccc(-c4csc5c(=S)cc(N6CCOCC6)oc45)cc3)nc2n1C1CCCC1
active: SK-MEL-2 melanoma -24.6% | SN12C renal 7.93% | UO-31 renal -4.43% | TK-10 renal 4.82% | ACHN renal 6.64% | A498 renal -38.2% | CCRF-CEM leukemia 1.8% | MOLT-4 leukemia 2.85%
inactive: EKVX NSCLC 12.1% | CAKI-1 renal 11.7%

NC1=CC(=O)c2cccnc2C1=O
active: SK-MEL-2 melanoma -46.6% | EKVX NSCLC -20.8% | SN12C renal -85.2% | UO-31 renal -98.2% | ACHN renal 5.89% | CAKI-1 renal -69.4% | CCRF-CEM leukemia -24.3% | MOLT-4 leukemia -46.4%
inactive: TK-10 renal 94.3% | A498 renal 81.9%
